Experimental data published in paper PMC7826789 (International Journal of Molecular Sciences, 2021).

Columns and labels:
Conditions in all cases: Compound Concentration (nM):1000
TNK1 = system: TNK1
TNK2 = system: TNK2
TNNI3K = system: TNNI3K
TRKA = system: T1, TRKA
T1 construct: gene NTRK1

TRKB = system: T2, TRKB
T2 construct: gene NTRK2

TRKC = system: T3, TRKC
T3 construct: gene NTRK3

TRPM6 = system: TRPM6
TSSK1B = system: TSSK1B
TSSK3 = system: TSSK3
TTK = system: TTK
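Further: KINOMEscan scanMAX binding as percent activity remaining versus control; lower means stronger binding.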

| Structure (SMILES) | Percent Control (TNK1) | Percent Control (TNK2) | Percent Control (TNNI3K) | Percent Control (TRKA) | Percent Control (TRKB) | Percent Control (TRKC) | Percent Control (TRPM6) | Percent Control (TSSK1B) | Percent Control (TSSK3) | Percent Control (TTK) |
| --- | --- | --- | --- | --- | --- | --- | --- | --- | --- | --- |
| CCS(=O)(=O)c1ccc(OC)c(Nc2ncc(-c3cccc(F)c3)o2)c1 [GW621970X] | 38% | 90% | 66% | 11% | 30% | 48% | 88% | 100% | 100% | 100% |
| C[C@@H](Oc1cc(-n2cnc3ccc(OC4CCN(C)CC4)cc32)sc1C(N)=O)c1ccccc1Cl [GSK579289A] | 76% | 86% | 100% | 49% | 82% | 91% | 88% | 71% | 100% | 69% |
| C/C(Nc1ccc(S(N)(=O)=O)cc1)=C1/C(=O)Nc2ccccc21 [GW335962X] | 100% | 100% | 69% | 7.9% | 25% | 42% | 84% | 100% | 75% | 12% |
| Cc1cc(O)cc(C)c1/C=C/c1cncc(C(N)=O)c1 [GW435821X] | 100% | 100% | 67% | 98% | 94% | 100% | 100% | 100% | 100% | 90% |
| CN(C)CCNC(=O)Nc1ccc(N(C)c2ccnc(Nc3ccc(CS(C)(=O)=O)cc3)n2)cc1.Cl [GW830900A] | 39% | 75% | 97% | 16% | 34% | 57% | 100% | 100% | 83% | 68% |
| CC1=C(C(=O)Nc2ccc3[nH]ncc3c2)C(c2ccc(Cl)c(Cl)c2)CC(=O)N1 (centres unmarked) [GSK299115A] | 82% | 79% | 100% | 72% | 97% | 68% | 87% | 93% | 77% | 89% |
| CCc1ccc(Oc2nccc(-c3c(-c4ccc(F)cc4)ncn3C3CCNCC3)n2)cc1 [SB-242719] | 80% | 82% | 100% | 86% | 98% | 98% | 100% | 99% | 90% | 80% |
| CCn1c(-c2nonc2N)nc2c(C#CC(C)(C)O)nc(OCCNC)cc21.Cl [GSK949675] | 100% | 100% | 100% | 100% | 100% | 100% | 100% | 90% | 14% | 91% |
| COc1ccccc1-c1cc(/C=C2\C(=O)Nc3ncc(Br)cc32)cc(Br)c1O [GW442130X] | 97% | 100% | 100% | 7.2% | 22% | 44% | 100% | 75% | 97% | 97% |
| COc1cc2ncnc(Nc3ccc4c(cnn4Cc4ccccc4)c3)c2cc1OC.Cl [GW282449A] | 100% | 77% | 100% | 100% | 100% | 100% | 87% | 100% | 100% | 96% |
| COc1ccc2[nH]c3c4[nH]c5ccc(OC)cc5c4c4c(c3c2c1)C(=O)NC4=O [GW296115X] | 29% | 69% | 90% | 40% | 59% | 47% | 79% | 89% | 89% | 50% |
| NS(=O)(=O)c1ccc(N/N=C2\C(=O)Nc3ccc(-c4cnco4)cc32)cc1 [GW276655] | 52% | 66% | 100% | 15% | 39% | 38% | 89% | 100% | 100% | 20% |
| Cl.O=C(Nc1ccc(Oc2ccc3[nH]c(NC(=O)c4ccccc4)nc3c2)cc1)Nc1cc(C(F)(F)F)ccc1F [GW709042A] | 66% | 100% | 55% | 27% | 35% | 29% | 100% | 100% | 100% | 87% |
| COc1cc(C)c(N(C)C(=O)CN(C)C)cc1Nc1nc(Nc2cccc(F)c2C(N)=O)c2cc[nH]c2n1 [GSK2219385] | 83% | 100% | 100% | 87% | 100% | 100% | 100% | 100% | 100% | 71% |
| Cl.O=C(Nc1ccc(Oc2ccc3[nH]c(NC(=O)c4ccco4)nc3c2)cc1)Nc1cc(C(F)(F)F)ccc1F [GW683134A] | 36% | 100% | 53% | 5% | 6% | 3% | 100% | 100% | 100% | 85% |
| CC(C)COC(=O)c1ccc2c(c1)/C(=C/Nc1ccc(S(N)(=O)=O)cc1)C(=O)N2 [GW416981X] | 100% | 100% | 100% | 23% | 55% | 59% | 100% | 100% | 100% | 6.3% |
| COc1ccc2c(-c3ccnc(Nc4cccc(OC(F)(F)F)c4)n3)cnn2n1 [GW810372X] | 100% | 100% | 100% | 55% | 92% | 91% | 92% | 100% | 86% | 94% |
| COc1ccc2cc(-c3c(-c4ccncc4)nc(-c4ccc(S(C)(=O)=O)cc4C)n3C)ccc2c1 [SB-633825] | 57% | 61% | 100% | 73% | 70% | 60% | 71% | 74% | 57% | 91% |
| O=C1Nc2ccc(C(=O)c3ccco3)cc2C1=Cc1cc(Cl)c(O)c(Cl)c1 [GW406108X] | 79% | 100% | 100% | 33% | 75% | 61% | 95% | 100% | 87% | 30% |
| CN1CCN(C(=O)c2ccc(NC(=O)Nc3ccc(N(C)c4ccnc(Nc5ccc(CS(C)(=O)=O)cc5)n4)cc3)cc2)CC1.Cl [GW830263A] | 6.7% | 6.5% | 92% | 7.1% | 11% | 2% | 91% | 96% | 75% | 61% |
